# Assay outcomes deposited in PubChem by several laboratories.
# CYP2C19 inhib: human CYP2C19 inhibition; P33261; CYP2C19 Supersomes, luciferin-H EGE luminescence, 30 min; inhibition, % at 5 µM; hit rate 21% among 96,000; AID 778;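 active = CYP2C19 inhibition above a set limit at 5 µM in the primary screen, cut at about 50% in these data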;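 note: plate controls were negative control wells for no effect and 2.5 mM tranylcypromine positive control for full effect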
# CYP2C9 inh: blocks human cytochrome P450 2C9. inhibition, % at 5 µM. hit rate 20% among 96,000. P11712. CYP2C9 Supersomes, luciferin-H conversion, luminescence;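 active = blocking of liver enzyme CYP2C9 beyond about 50% at 5 µM, limit read from the data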
# CYP2C9 activ: increases human cytochrome P450 2C9 activity; hit rate 1.4% among 96,000; activation factor at 5 µM; recombinant CYP2C9, luciferin-H conversion, luminescence; active compounds read high; factor 1 = untreated enzyme, 0 = blocked; P11712;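 active = activation factor of 2 or more for CYP2C9 at a 5 µM dose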;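 note: 0 = sulfaphenazole-blocked wells and 1 = vehicle-only wells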
# Cav3 T inh: human Cav3.2 channel inhibition, primary screen; Cav3.2-expressing cells, Fluo-4 calcium fluorescence FDSS; active compounds read low; O95180; B-score at 10 µM; hit rate 4% among 100,000;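 active = single-dose well whose peak fluorescence ratio is a statistical outlier from its plate by either plate-standardised score or position-corrected B-score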
# CYP2C19 act: activators of human cytochrome P450 2C19; 96,000 tested, under 10 active; recombinant CYP2C19, luciferin-H EGE luminescence; active compounds read high; 0 = fully inhibited enzyme, 1 = untreated enzyme; AID 1025; activation factor at 5 µM; P33261;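 active = activation factor of at least 2 at 5 µM in the primary screen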;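 note: 0 = wells with 2.5 mM tranylcypromine and 1 = vehicle-only wells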
# * hit, by the source's call; nt = no result given. Most compounds without a hit are left out; they make up all but 27% or so of the library.
SMILES,CYP2C19 inhib,CYP2C9 inh,CYP2C9 activ,Cav3 T inh,CYP2C19 act
CCCc1cc(C(=O)NNC(=S)NCc2ccccc2)cs1,21.5,22.1,0.8,-7.29*,0.8
CC1(C)CC(=NO)CC(C)(C)N1,8.1,34.2,0.7,0.199,0.9
CC1CCC(C(C)C)C(OC(=O)COC(=O)c2cccn2C)C1 (stereo not drawn),90.8*,80.3*,0.2,-4.3,0.1
COc1cccc(CNC(=O)C2CCN(S(=O)(=O)N3CC(C)CC(C)C3)CC2)c1 (stereo not drawn),15.3,10.5,0.9,0.219,0.8
COc1ccc(Br)cc1CNCCSc1nnnn1C,100.2*,54.6*,0.5,0.47,0
COc1ccccc1NS(=O)(=O)c1cccc(NC(=O)c2nc3nc(C)cc(C)n3n2)c1,8.3,2.5,1,2.21,0.9
CCOC(=O)c1ccc(NC(=O)CNC(=O)C2CCCCC2)cc1,26.9,53.8*,0.5,0.0156,0.7
CCOC(=O)c1cc(C#N)c(Oc2ccc(F)cc2)nc1-c1ccccc1,17.0,49.9,0.5,-1.4,0.8
COc1ccc(NC(=O)CSc2nc3c(c(=O)n2-c2ccc(F)cc2)SCC3)c(OC)c1,73.1*,79.6*,0.2,0.0803,0.3
Cn1c(-c2ccc3c(c2)OCO3)cnc1NCc1ccc(Cl)cc1,66.5*,98.6*,0,-2.84,0.3
CCOC(=O)CN(C(=O)CSc1nnc2c(n1)[nH]c1ccc(F)cc12)c1ccccc1,100.2*,74.9*,0.3,-4.34*,0
COc1ccc(C(=O)c2sc(Nc3cccc(OC)c3)c(C(=O)Nc3cccc(C)c3C)c2N)cc1,39.8,52.0*,0.5,-1.81,0.6
CCOC(=O)c1cc(-c2nnc(-c3ccc(Oc4ccccc4)cc3)o2)c(C)nc1C,13.7,62.8*,0.4,-2.78,0.9
CS(=O)(=O)Nc1ccc(S(=O)(=O)Nc2nccs2)cc1,-3.2,29.3,0.7,-1,1
Cc1ccc(N(CC(=O)N2CCN(C3CCCCC3)CC2)S(=O)(=O)c2cccnc2)cc1,30.7,73.6*,0.3,1.17,0.7
CCOC(=O)N1CCN(C(=O)C2CCCN(S(=O)(=O)c3ccc(C)cc3)C2)CC1 (stereo not drawn),53.4*,-56.6,1.6,0.716,0.5
COC(=O)C1=C(C)NC(C)=C(C(=O)OC)C1C(=O)OCCN1C(=O)c2ccccc2C1=O,80.2*,70.8*,0.3,-0.335,0.2
Cc1ccc(NC(=O)CSc2nnc(COc3ccc(C#N)cc3)n2-c2ccccc2)cc1C,21.2,12.4,0.9,0.158,0.8
COc1ccccc1NC(=O)N1CCC(c2nc3cc(C)c(C)cc3[nH]2)CC1,nt,nt,nt,-0.574,nt
CN(c1ccc(C(=O)NCc2cccnc2)cc1)S(C)(=O)=O,nt,nt,nt,0.0796,nt
Cc1cccc(NC(=O)Cn2c(=O)n(Cc3ccco3)c(=N)c3c4c(sc32)COC(C)(C)C4)c1,58.7*,60.6*,0.4,-4.19*,0.4
C[C@@]1([C@@H](NC(=O)c2cccs2)c2ccc(-c3ccccc3)cc2)C[C@H]1C1CCCCC1,nt,nt,nt,0.071,nt
CCOc1cc2[nH]c(=S)n(CCC(=O)NCc3ccc(OC)cc3)c(=O)c2cc1OCC,3.0,73.2*,0.3,nt,1
C#CCSc1nc(-c2ccccc2)cc(C(F)(F)F)c1C#N,-5.1,2.4,1,0.136,1.1
CCN(CC)C(=O)COc1cccc2ccccc12,93.0*,-265.8,3.7*,-0.00241,0.1
SMILES,CYP2C19 inhib,CYP2C9 inh,CYP2C9 activ,Cav3 T inh,CYP2C19 act
CCOC(=O)c1ccc(-c2c(C(=O)OCC)oc3cc(O)c(CC)cc3c2=O)o1,67.7*,96.8*,0,-0.826,0.3
Cn1cc(SCC(=O)Nc2ccc3c(c2)OCO3)c2ccccc21,100.4*,65.1*,0.3,-1.64,0
CCOC(=O)c1[nH]c(C)c(/C=N/O)c1C,9.9,-39.2,1.4,0.0713,0.9
Cc1c(OCc2nn[nH]n2)ccc2c3c(c(=O)oc12)CCCC3,67.1*,93.7*,0.1,3,0.3
CN(C)c1ccnc(Oc2ccccc2)c1C#N,28.6,39.0,0.6,0.1,0.7
CCCNC(=O)c1ccccc1NS(=O)(=O)c1ccc(OC)c(OC)c1,nt,nt,nt,-0.771,nt
COc1ccc(C)cc1NC(=O)c1cnc2sccn2c1=O,3.5,-9.1,1.1,nt,1
